The list is not random: actives were taken first. Their share in the collection is about 2.1%.
Abeta rescue: compounds reversing amyloid beta toxicity in yeast. yeast expressing A-beta42, growth rescue, OD600, 48 h; response scale: 0% DMSO, 100% iron-clioquinol control. Potency, µM (titrated, usually from 46.1 µM), hits mostly activators. 0.063% of 410,000 active. AID 1347071; further: nearly all actives have a fitted effect of over 55% in size
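Yeast A-beta toxicity model in growth medium with pinned compounds, 48 h at 30 C; growth read as absorbance at 600 nm. Normalized to FeCl3/clioquinol equimolar mix (positive) and DMSO (negative).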
FUS yeast rescue: rescues growth of FUS-expressing yeast; S. cerevisiae FUS-expressing, growth rescue, OD600, 24 h; Potency, µM (doses to about 76.6 µM), most hits filed as activators; 0.24% of 390,000 active;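 further: plate controls were DMSO vehicle for no effect and reference control for full effect; nearly all actives have a fitted effect of over 55% in size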
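Cultures pregrown in 2.5% raffinose medium are shifted to minimal medium containing 2% galactose to express toxic FUS. Compounds are tested at several concentrations. After 24hr at 30C, growth is quantified at 600 nm absorbance.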
TDP43 rescue: rescues yeast growth from TDP-43 toxicity; 1.8% of 410,000 active; Potency, µM (titrated, usually from 46.1 µM), inactives show at the highest dose growth rescue (activation), most hits filed as activators; TDP-43 expressing yeast growth rescue, BacTiter-Glo, 24 h; AID 652104; further: % of control where 0% means no effect; nearly all actives have a fitted effect of over 50% in size
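Readout is BacTiter-Glo luminescence of cell growth, so inhibitors register as activators. TDP-43-expressing yeast at OD600=0.02 in galactose medium, after raffinose pregrowth to mid-log, were incubated with compound for 24 hr at 30 deg C.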
aSyn rescue: rescues yeast growth from alpha-synuclein toxicity; 0.14% of 370,000 active; Yeast expressing alpha-synuclein, growth rescue, BacTiter-Glo, 24 h; Potency, µM (series often up to 46.1 µM), without a hit: at the top dose growth rescue (activation), usual class: activators; further: % of control where 0% means no effect; nearly all actives have a fitted effect of over 65% in size
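Galactose-induced alpha-syn yeast (OD600=0.02, raffinose-pregrown) + pinned cpd, 24 hr, 30 deg C; growth by BacTiter-Glo luminescence. Growth restoration scores as activation.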
The depositor's hits bear a star; i = inactive; u = inconclusive; x = not tested or not shown. The call rests on the fitted dose curve; in most records, active means well fitted curve in the direction sought with a large enough effect; inconclusive means small, poorly fitted or top-dose-only effect, or another doubt; inactive means no such curve, though single readings can be large; an effect the other way counts as inactive or inconclusive. Potency means the concentration at half of the fitted maximal effect.

SMILES | Abeta rescue | FUS yeast rescue | TDP43 rescue | aSyn rescue
Cc1cc(N2CCN(c3ccccc3)CC2)nc(-c2ccccc2O)n1 | i | i | 17.8µM* | -1.9%
CCCCNc1c(-c2cccc(-c3cc(C(C)=O)cs3)c2)nc2ccc(C)cn12 | i | i | 11.2µM* | -7.2%
CC(C)(C)c1ccc(/C=N/NC(=S)NCc2ccccc2)cc1 | i | i | 6.9% | 0.5%
COC(=O)[C@]12C[C@H](CC(=O)N3CCN(C(=O)C4CC4)CC3)C(=O)N(Cc3cccc4ccccc34)C1=C[C@H](C1CCCC1)O[C@@H]2C | x | 20µM* | x | x
Cc1cccc(N2CCN(C(=O)C3CCN(S(=O)(=O)c4cccs4)CC3)CC2)c1C | i | i | 8.7% | x
COc1ccc2nc(N3CCN(C(=O)C4COc5ccccc5O4)CC3)sc2c1 (configuration not stated) | i | i | u | 21.0%
O=[N+]([O-])c1nn(-c2ccc3c(c2)OCCO3)n(O)c1=NC1CCCCC1 | i | i | 7.94µM* | 14.0%
COc1cccc(-c2sc3ccc(OC)cc3c2C#CCC(C)O)c1 (configuration not stated) | i | u | 25.1µM* | -1.4%
COC(=O)C[C@H]1CC[C@@H]2[C@@H](COc3ccc(NS(=O)(=O)c4ccccc4Cl)cc3C(=O)N2C)O1 | x | i | x | x
C[C@H]1CCCCO[C@@H](CN(C)S(=O)(=O)c2ccc(Cl)cc2)[C@@H](C)CN([C@@H](C)CO)C(=O)c2cc(NS(=O)(=O)c3ccccc3)ccc2O1 | i | i | 0.0% | -0.9%
COc1ccc(CN2C(=O)c3ccccc3C2=O)cc1C(=O)Nc1ccccc1N1CCOCC1 | i | i | 17.8µM* | u
CSc1ccccc1-n1nnnc1SCc1ccccc1 | i | i | 12.6µM* | 0.1%
COc1ccc(C(=O)N(C)[C@H]2C[C@H]3c4[nH]c5cccc(-c6ccccc6)c5c4CCN3C[C@H]2[C@H](C)O)cc1 | x | i | x | x
COc1ccc(-c2nnc(SCc3ccccc3F)o2)cc1 | i | i | 11.2µM* | 5.1%
CC(/C=N/n1c(-c2ccccn2)n[nH]c1=S)=C\c1ccccc1 | i | i | 9.3% | -1.5%
Oc1ccccc1-c1cc(-c2ccco2)[nH]n1 | i | i | 19.7% | -2.2%
O=C(COc1ccccc1Cl)NC(=S)N1CCc2ccccc21 | u | i | 17.8µM* | -20.3%
O=C(Nc1nnc(-c2cccs2)o1)c1cccc(Oc2ccccc2)c1 | i | i | 3.98µM* | u
O=C(Cn1nc(-c2ccccc2)c2c(c1=O)CCCC2)Nc1ccc(F)c(Cl)c1 | i | 10µM* | -5.8% | x
O=C(Nc1ccccc1C(F)(F)F)N1CCC(CN2CCc3ccccc3C2)CC1 | i | i | 1.6% | x
OC(c1ccc(F)c(F)c1)c1nc(-c2ccccc2)cs1 (configuration not stated) | i | i | 14.1µM* | 0.0%
CCOc1ccc(NC(=O)COC(=O)c2ccccc2OCc2ccccc2Br)cc1 | x | x | x | -2.2%
N#C/C(=C\c1ccc(OC(F)F)cc1)C(=O)N1CCCCC1 | i | i | u | 12.6µM*
C=CCN1C(=O)[C@@H](CC(=O)N2CCN(C(=O)C3CC3)CC2)[C@]2(C(=O)OC)CCCCC=C12 | x | i | x | x
Clc1ccccc1CSc1nnc(-c2ccncc2)o1 | i | i | 10µM* | 7.1%
SMILES | Abeta rescue | FUS yeast rescue | TDP43 rescue | aSyn rescue
CCOC(=O)c1c(-c2cccc([N+](=O)[O-])c2)csc1N | i | u | 17.8µM* | 3.4%
C=C1C(=O)[C@]23C[C@H]1CC[C@H]2[C@]1(C)[C@@H](OC(C)=O)CC[C@@](C)(C(=O)O)[C@H]1C[C@@H]3O | i | i | 11.2µM* | u
Cc1ccc(/C=N/n2cc(-c3ccccc3)[nH]c2=S)s1 | 4.47µM* | i | 24.5% | -2.4%
O=C(NN=C(c1ccccc1)c1ccccn1)c1ccccc1 | i | x | 14.6% | -20.7%
CCCC(=O)Nc1nc(C)c(-c2csc(Nc3ccc(Cl)cc3)n2)s1 | i | u | 14.1µM* | -1.5%
COc1cc(OC)c2c(c1)C(=O)OC2c1cc(OC)c(OC)cc1C (configuration not stated) | x | x | x | -10.1%
O=C(OCC#CCSc1nnc(-c2cccc3ccccc23)o1)c1ccccc1 | x | i | x | x
CC(C)C1C(=O)N(Cc2cn(CCC3OCCO3)nn2)CCS(=O)(=O)N1Cc1ccc(-c2ccc(Cl)cc2)cc1 (configuration not stated) | i | u | 35.5µM* | u

Screens (PubChem BioAssay)
